Measurements: the supplement of paper PMC6555819

What was measured:
Assay in all cases: PBM binding z-score (relative to random genomic background probes); higher = stronger binding; sequences stand for … in GC…GCGATTGACAGCGTAGAATGAAGG
[1] = system: RARb homodimer (NR concentration 270 nM)
Method in brief: (§1)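 Binding buffer was PBS pH 7.4 with 2% milk, 0.02% Triton X-100, 1 mM DTT, 0.2 mg/mL BSA and 0.4 mg/ml salmon testes DNA. In it, ligand-free nuclear receptor dimers were incubated 1 h on custom Agilent 4×180K protein-binding microarrays carrying double-stranded probes. Antibodies against each partner (one per run) detected binding, and z-scores were calculated against random background probes after regression normalization of scanned fluorescence.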

[2] = system: RARg:RXRa (NR concentration 270 nM, RXRa partner concentration 90 nM)
Method in brief: as §1

[3] = system: RARg homodimer (NR concentration 270 nM)
Method in brief: as §1

[4] = system: RXRa DBDmut IVT, anti-RXR (DBD mutation: RXRa K156A/R161A, NR concentration 90 nM)
Method in brief: as §1

[5] = system: RXRa homodimer (NR concentration 180 nM)
Method in brief: as §1

[6] = system: THRa:RXRa (NR concentration 90 nM, RXRa partner concentration 90 nM)
Method in brief: as §1

[7] = system: THRa homodimer (NR concentration 90 nM)
Method in brief: as §1

[8] = system: VDR:RXRa (NR concentration 270 nM, RXRa partner concentration 90 nM)
Method in brief: as §1

[9] = system: VDR homodimer (NR concentration 270 nM)
Method in brief: as §1

Sequence | PBM binding z-score [1] | PBM binding z-score [2] | PBM binding z-score [3] | PBM binding z-score [4] | PBM binding z-score [5] | PBM binding z-score [6] | PBM binding z-score [7] | PBM binding z-score [8] | PBM binding z-score [9]
CCTACTAGGTCATGGTCAGCTAATCTACAGTATG | 3.34 | 3.79 | 4.21 | 1.37 | 2.66 | 2.87 | 1.53 | 1.8 | 0.776
ACTCGGAGGCCAAAGGTCAGAGCTACGCCAGTGA | 4.54 | 6.25 | 4.8 | 0.776 | 6.62 | 3.06 | -0.031 | 3.11 | 0.616
TAGCCTAGGTCATTGGGCCAGAATAGTACGCATC | 2.6 | 4.03 | 4.07 | 1.58 | 2.8 | 2.66 | 0.586 | 2.01 | 1.12
GCATATAGGTAATACAAGGTGATAGTCCGATTGT | -0.0222 | 0.537 | 0.59 | 0.172 | 0.526 | 3.48 | 0.413 | -0.0322 | -0.123
TCTATTAGTTGATTAGGGCAAACGAAACAGCGGA | 0.43 | 0.388 | 0.663 | 0.888 | 0.631 | 0.515 | 0.119 | 0.637 | 0.435
CCTAGCAGGCCAATCTGGGTCGCTCAAGGCTTGA | 0.548 | 0.673 | -0.21 | -0.847 | 0.755 | 2.75 | -0.707 | 0.301 | -0.559
TCATATAGGTAAATGCTAGGTGAAAGTCCGATCT | 0.629 | 0.482 | 0.503 | 1.42 | 0.567 | 1.39 | 0.441 | 0.886 | 0.42
ATCTCTAGGCAAAGTTCAGTGAAAGATCGATAGA | 2.14 | 1.79 | 2.42 | 1.24 | 1.06 | 0.452 | -0.26 | 1.06 | 1.48
GGAACGAGGGCAAATTTGATAGCATCTGTCGACG | 0.969 | 1.06 | 1.73 | 2.41 | 0.93 | 0.959 | -0.432 | 0.619 | 0.807
TCTAGTTGGTCAAAGGTCACTCACTCGAAATGCG | 4.78 | 6.5 | 6 | 2.11 | 7.54 | 3.86 | 2.1 | 4.92 | 3.03
TATACAGGGTCAACGGCCAGAGTACGAATGTCGA | 3.43 | 5.83 | 5.47 | 2.75 | 6.28 | 3.46 | 1.05 | 4.6 | 2.95
TCAAATAGGTAATACAGGTGAAAGTCGGCATCTA | 0.557 | 0.633 | 0.49 | 1.74 | 1.14 | 0.877 | -0.0126 | 1.28 | 0.0898
CAAACTAGGTCCAGAGGTCAAAGTCCGCTTCCCG | 4.66 | 5.31 | 4.62 | 2.53 | 6.34 | 3.75 | 1.72 | 5.14 | 4.18
CAAACTAGGTCAAAGGTCTAAGTCGAGCCAACCA | 2.9 | 4.76 | 4.45 | 1.96 | 4.93 | 3 | 0.688 | 2.98 | 1.09
TCAAACAGGTGAAGGTAACTCAGGTACGCAGTCG | 0.716 | 0.691 | 0.597 | 1.43 | 1.13 | 1.44 | 0.12 | 1.13 | 0.467
CCTACTGGGCCACGAAACGTCATTGATTCAGTGA | -0.373 | -0.321 | 0.105 | -0.404 | -0.385 | -0.288 | -0.682 | -0.697 | -1.01
TCTTGTTGATCAACAGGAGGTTAAGAAAGATCGA | 0.286 | 0.304 | 0.198 | 0.0758 | 0.644 | 0.723 | -0.731 | 0.368 | -0.304
CATACAGCGTCAGCTAGGCCAGAGTAGGGACGGC | -0.506 | -0.321 | -0.175 | -0.697 | -0.412 | -0.637 | -0.62 | -0.851 | -0.797
CAAACTAGGTCAAGGTCGAAGTCGGTTTGTGCCA | 3.74 | 4.38 | 5.12 | 2.45 | 3.49 | 3.55 | 2.45 | 3.27 | 2.48
CCTTCCGGGTCACTGACAGGTTATAGCATTTGGA | 3.23 | 5.65 | 4.44 | 1.53 | 4.67 | 3.67 | 2.25 | 3.83 | 1.3
CGAACTAGGTCAATGACAGTGAATCTCCGCACGC | 2.77 | 3.48 | 4.07 | 1.91 | 2.36 | 2.2 | 0.673 | 1.15 | 0.425
CGACCTAGGTCATCCAGGACAGTGAATACATTGA | 3.41 | 4.75 | 4.97 | 2.6 | 3.37 | 4 | 2.18 | 4.85 | 2.5
TCGTGTAGATCAAAGGTTAAGAAAGCCGAAGCCT | 1.47 | 1.76 | 0.92 | 0.608 | 3.14 | 1.33 | 0.108 | 1.45 | 0.111
TGAATGAGGTTAACGATCAGGGAACGTGGCGTCG | 0.791 | 1.96 | 1.19 | 0.898 | 2.81 | 2.52 | 0.403 | 1.05 | 0.222
AGTCAAAGTTCAGGACGAGGTAACTTAAAGCACG | 3.3 | 4.79 | 5.03 | 3.03 | 3.16 | 3.94 | 1.7 | 3.1 | 2.28
CGAACTAGGTTATTGACAGGACAGTGAATAGTAA | 0.991 | 1.04 | 0.618 | 0.59 | 0.57 | 1.27 | -0.0792 | 0.204 | 0.278

Sequence | PBM binding z-score [1] | PBM binding z-score [2] | PBM binding z-score [3] | PBM binding z-score [4] | PBM binding z-score [5] | PBM binding z-score [6] | PBM binding z-score [7] | PBM binding z-score [8] | PBM binding z-score [9]
CCTTACGGGTCACTGACAGGTTATAGGATTTGGA | 3.52 | 5.89 | 4.77 | 1.67 | 5.17 | 2.96 | 0.251 | 3.77 | 1.28
TCTTGTGGATCAATAGAGGTTAAGAAAGTGCGCT | 1.26 | 0.875 | 0.534 | 0.749 | 1.22 | 2.23 | -0.3 | 1.73 | 0.314
CCATACGGGTCACGAGGTTATAGCACGACGAGCG | 3.99 | 6.02 | 5.35 | 1.27 | 7.38 | 3.55 | 1.09 | 5.02 | 2.45
CCTACTGTGCCAAGGTCATTGATCAGTCAAAGCA | 3.73 | 3.88 | 3.24 | 2.18 | 3.4 | 3.68 | 3.43 | 3.52 | 3.63
CCTAGCAGGCCAATCTGGGTCACTAAAGGCTTGA | 2.01 | 0.915 | 1.17 | 0.23 | 0.402 | 3.4 | 0.446 | 0.366 | 0.000244
GGAGACAGGTGAAACGCAGGTAACTCAGGGTGGC | 0.55 | 1.11 | 0.252 | -0.648 | 0.638 | 1.48 | 0.0199 | -0.319 | -0.609
TCGAGTGGGTTACCAATGGGGCATTCAGCTTTCT | 0.278 | 0.678 | -0.504 | -0.00783 | 0.312 | -0.369 | -1.25 | 0.0141 | -1.02
GCATATAGGCAATACAAGGTGAAAGTCCGATTGT | 0.688 | 0.477 | 0.305 | 0.168 | 0.621 | 3.17 | 0.6 | 0.0245 | -0.0976
GCATATAGGTAATACAAGGTGAAATTCCGATTGT | 0.44 | 0.518 | 0.637 | 0.228 | 0.614 | 4.06 | 0.848 | 0.179 | 0.0965
ATCTCTAGGTAAGTCTCAGTTCAGTGAAGAACGC | 1.02 | 0.158 | 0.271 | 0.813 | 0.0582 | 1.07 | 1.23 | 0.65 | 1.72
CCTAGCAGGCCAATCTGGGTCACTCTAGGCTTGA | 2.09 | 0.781 | 1.14 | 0.254 | 0.361 | 3.2 | 0.202 | 0.251 | -0.375
AGTCAAAGTTCATCTAGGGAACGTAAGATATGCT | 3.82 | 5.57 | 6.19 | 4.67 | 4.53 | 2.92 | -0.658 | 4.73 | 4.63
TCCATTAGTTGATTAGGGCAACCGAAACAGCGGA | 0.875 | 0.57 | 0.556 | 1.09 | 0.491 | 0.718 | 0.498 | 0.545 | 0.246
GCATATAGGTAATACAAGGAGAAAGTCCGATTGT | -0.449 | 0.152 | 0.156 | 0.562 | -0.0159 | 1.9 | -0.606 | -0.177 | -0.234
ATATGTAGGTTATCGCGTCATTCAGTTTGCGCAT | 0.515 | 0.647 | 0.634 | 0.806 | 1.03 | 0.388 | 0.235 | 0.798 | 0.254
GCTGCTAGGTCAACTGATGTTCAGCTAAAGCTCG | 3.45 | 4.37 | 5.51 | 1.81 | 2.95 | 2.89 | 1.02 | 1.61 | 0.0528
CCTACCGGGCCAAGGTCATTGATCAGTCAAAGCA | 3.48 | 3.89 | 3.32 | 0.804 | 3.5 | 3.58 | 2.77 | 3.22 | 3.08
CCGAGTAGGTTATGTGGCATTCAGGCAACGGTGA | 0.908 | 0.273 | 0.223 | 0.434 | 0.208 | 0.162 | 0.415 | -0.184 | 0.153
TCTTGTAGCTCAGCAGGTTAAGAAAGCTGGCCAA | -0.305 | -0.557 | -0.799 | -0.298 | -0.011 | -0.123 | -0.926 | -0.236 | -0.952
CGTCCAAGGCCAGAGAGGTCAGTGAATGCCGAGT | 4.2 | 3.05 | 4.27 | 1.06 | 2.22 | 2.77 | 0.817 | 4.04 | 2.55
CAAACTAGGGCACCGGAAGGTCAAAGTCCGCATG | 4.51 | 5.51 | 4.44 | 0.724 | 3.84 | 3.25 | 0.924 | 3.69 | 1.45
CAAACTAGGTCAAAGGTCATAGTCGAGCCAACCA | 5.28 | 8.65 | 6.91 | 2.92 | 10.3 | 4.84 | 1.91 | 6.71 | 3.55
TATTGTAGATCAGCAGGTTAAGAAAGCTGGCCAA | -0.28 | -0.0508 | 0.00581 | -1.23 | 0.171 | 0.0661 | -0.952 | 0.112 | -0.39
ATCGAAAGGTCGAGGCGAGTATAGAGAAAGGGAA | 1.95 | 3.9 | 3.91 | 0.625 | 4.19 | 1.83 | -0.512 | 2.33 | 0.276
CGTCCAAGGTCAACGGTCAGTGAAGAGATGACGG | 4.55 | 6.08 | 6.47 | 3.36 | 5.56 | 4.13 | 2.62 | 4.18 | 2.15
ACAATGAGGTTAAGATCAGGGAAACAGAATACAT | 0.906 | 2.33 | 1.7 | 1.33 | 2.53 | 2.51 | 0.954 | 1.3 | 0.941
